Broadly, the inhibition is the relative decrease from the control value, in per cent.

Each structure is given as a SMILES string. The whole screen tested about 360,000 compounds, of which about 6,200 (1.7%) were called active. What follows is part of a selection rich in actives, with near analogues and random picks from the rest. A number with no mark means an inactive call.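 Rule for the calls: active = inhibition of at least 50% at 20 µM; inactive = the rest.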

The values that follow come from PubChem BioAssay AID588405 (Sanford-Burnham Center for Chemical Genomics, 2011).

The nature of this experiment: inhibition of PEG-3 promoter activity – cell-based, HeLa, luciferase luminescence, primary screen (AID 588405). The following applies: HeLa PEG-Prom luciferase reporter, overnight, at 20 µM, stronger effect = higher value.
Take `O=C(Nc1ccc(C(=O)N2CCOCC2)cc1)Nc1cccc(C(F)(F)F)c1`: the inhibition is 2.67%.

With `COC(=O)Cn1nc(-c2ccccc2)c2cc(Cl)ccc21`, the inhibition was 13.3%.

Regarding `COc1ccc(OC)c(NC(=O)N[C@H](Cc2ccccc2)C(=O)NN)c1`, the inhibition was 9.08%.

`COc1ccc(-c2n[nH]c3c2CN(C(=O)c2ccc(F)cc2)CC3)cc1`: the inhibition is -4.89%.

Regarding `CCOc1cc2[nH]c(=S)n(Cc3ccc(C(=O)N4CCN(C)CC4)cc3)c(=O)c2cc1OCC`, the inhibition is 105% (active).

`Oc1cccc2cc(-c3ccncc3)cnc12`: the inhibition is -97.7%.

On to `Cc1ccc(-c2nn(C(C)(C)C)c3ncnc(N)c23)cc1`, for which the inhibition was 55.2% (active).

Take `COc1ccccc1CNC(=O)c1cc(-c2cc(F)ccc2OC)n[nH]1`: the inhibition is 0.22%.

As for `COc1ccc2c(c1)c(=Cc1ccc(N(C)C)cc1)c1cc(-c3ccccc3)[n+](C)n12`, the inhibition is 104% (active).

For the molecule `O=c1c2sccc2nc(SCc2cc(=O)n3ccccc3n2)n1-c1ccc(Br)cc1`, the inhibition is 40.8%.

Take `COc1cc(F)c(C2=CC(=O)CC(C)(C)C2)cc1F`: the inhibition was -42.1%.

Consider `Cc1ccccc1S(=O)(=O)N1[C@@H](c2cccc(Cl)c2)C(C(=O)OC(C)(C)C)=CC[C@H]1c1ccc(Cl)cc1`, for which the inhibition is 0.82%.

Turning to `Cn1c(CCC(=O)Nc2ccccc2F)nnc1SCC(=O)Nc1ccccc1Cl`, the inhibition was 3.9%.

With `CC(C)(C)CC(=O)Nc1nnc(SCC(=O)NCc2cccs2)s1`, the inhibition was 9.91%.

Consider `COc1ccccc1C(=O)NN1C(=O)C2C3C=CC(O3)C2C1=O` (stereo unspecified), for which the inhibition is 17.5%.

Consider `O=C1/C(=C\c2ccc(O)cc2)CCC1CNc1ccc(Cl)cc1` (stereo unspecified), for which the inhibition was 93.8% (active).

Turning to `CCCNC(=O)c1cc(C2CCCN(C(=O)c3ccc4c(c3)CCO4)C2)on1` (stereo unspecified), the inhibition is 11%.

On to `O=C(c1ccccc1)N1CCN(c2cc(-c3ccccc3)nc3cc(-c4cccc(Cl)c4)nn23)CC1`, for which the inhibition is 16.8%.

In the case of `Cc1nc(SCC(=O)Nc2cc(C)on2)c2c(C)c(C)sc2n1`, the inhibition is 73.6% (active).

On to `Cc1ccc(C)c(S(=O)(=O)N2CCN(C(=O)Nc3ccccc3)CC2)c1`, for which the inhibition was 5.32%.

With `NCCCC[C@@H]1NC(=O)[C@H](CCC(=O)O)NC(=O)c2cc([N+](=O)[O-])cc(I)c2NCC[C@@H](C(N)=O)NC1=O`, the inhibition is 4.12%.

With `CCc1nc2c(OCCC3CCCCC3)cccn2c1N(C)C(=O)c1ccco1`, the inhibition is 5.45%.

Turning to `O=C(Nc1cccnc1)c1ccc(Cl)cc1[N+](=O)[O-]`, the inhibition was -0.43%.

In the case of `Cc1cc(C)n(CC(O)COc2ccc(C(C)(C)C)cc2)n1` (stereo unspecified), the inhibition is -28.6%.

In the case of `CCCCn1nnnc1C(c1cccc(OC)c1OC)N1CCN(C/C=C/c2ccccc2)CC1` (stereo unspecified), the inhibition was -3.54%.

As to `CCC(=O)N(Cc1ccccc1)c1ccccn1`, the inhibition was 13.9%.

Turning to `CSc1nc(-c2ccccc2)nc(C(Cl)Cl)n1`, the inhibition is 98.3% (active).

`Cc1ccc(C)c(S(=O)(=O)N2CCN(c3ncnc4sccc34)CC2)c1`: the inhibition was 58.5% (active).

As to `CC(=O)Nc1ccc(-c2csc(NC(=O)Nc3ccccc3)n2)cc1`, the inhibition is 102% (active).

On to `CCN(CC)CCN(C(=O)c1cc(Cl)sc1Cl)c1nc2cc3c(cc2s1)OCO3`, for which the inhibition is -57.9%.

Turning to `CCN(CC)CCNC(=O)c1sc2ncn(CC(=O)Nc3ccc(C)c(Cl)c3)c(=O)c2c1C`, the inhibition was 87.1% (active).

Regarding `Cc1ccc(F)c(S(=O)(=O)NC(=O)C2(C)CCN2C(=O)c2ccco2)c1` (stereo unspecified), the inhibition is -1.32%.

For the molecule `Cc1nc(C(F)(F)F)ccc1C(=O)N1CCC1(C)C(=O)NS(=O)(=O)c1ccccc1Cl` (stereo unspecified), the inhibition was 7.45%.

Take `O=C(C=CC(=O)Nc1ccc(F)cc1F)Nc1ccc(F)cc1F`: the inhibition is 14.9%.

Take `CCN(CC)CCCNC(=S)N(CCO)Cc1cc2cc3c(cc2[nH]c1=O)OCO3`: the inhibition was 5.64%.

With `OC(c1ccc(F)cc1)c1ncc(-c2cccc(C(F)(F)F)c2)[nH]1` (stereo unspecified), the inhibition is 25.3%.

For `CC(=O)N1CCN(Cc2cc(=O)oc3cc(C)ccc23)CC1`, the inhibition was -2.53%.

For the molecule `CCN1CCCC1CNC(=O)c1cc2c(=O)n(C)c3ccccc3c2n1C` (stereo unspecified), the inhibition is -10.3%.

Regarding `COC(=O)c1ccccc1N=NNc1ccc([N+](=O)[O-])cc1`, the inhibition was -132%.

On to `CCc1nc2c(OCc3ccc(C(F)(F)F)cc3)cccn2c1N(C)C(=O)CC(C)C`, for which the inhibition is 15.7%.

Consider `O=C(NC(c1ccc(-c2ccccc2)cc1)c1cnccn1)C1CCN(CCOc2ccc(Cl)cc2Cl)CC1` (stereo unspecified), for which the inhibition is 37.4%.

Take `Cc1c(C(=O)NCc2ccc(C#N)cc2)sc(=O)n1Cc1ccc(C(=O)N(C)C)cc1`: the inhibition is 7.87%.

Take `CCOC(=O)N1CCC(NC(=O)c2ccc3nc(N4CCOCC4)sc3c2)CC1`: the inhibition is 16.9%.

As for `O=C(N/N=C/c1ccccn1)C12CC3CC(CC(C3)C1)C2`, the inhibition was -8.28%.

As to `COC(=O)c1cc(C(=O)N(Cc2ccccc2)c2ccccn2)cc([N+](=O)[O-])c1`, the inhibition was 5.92%.

On to `Cc1nc2scc(-c3cccs3)c2c(=O)n1N`, for which the inhibition is 3.36%.

`CCOc1ccc2nc(Cl)c(C3CC(c4ccccc4)=NN3C(=O)c3cccs3)cc2c1` (stereo unspecified): the inhibition was 55.1% (active).

`CN(C)C(=O)CCc1ccc2c3c([nH]c2c1)[C@]1(CCC2CCCC2)[C@@H](C(=O)N2CCOCC2)C[C@H](CC(=O)NCc2ccco2)C(=O)N1CC3`: the inhibition was 0.84%.

For the molecule `CC1(C(=O)NCc2cccc3ccccc23)CCN1Cc1ccc(-c2ccccc2)o1` (stereo unspecified), the inhibition was 21.9%.

`CN(CCO)Cc1csc2ccc(Br)cc12`: the inhibition was 13.7%.

Turning to `CCCCNC(=O)c1nc(C2CCN(S(=O)(=O)c3ccc(F)c(F)c3)CC2)oc1-c1cccc(C(F)(F)F)c1`, the inhibition was 13.3%.

Take `CCC(=O)c1ccc(OCC(=O)Nc2ccc(N3CCCCC3)cc2)cc1`: the inhibition is -13.9%.

Turning to `CCCNC(=O)C1(C)CCCN(Cc2cccc(C(F)(F)F)c2)C1` (stereo unspecified), the inhibition was 2.53%.

As for `COc1cccc(-c2cccc(NC(=O)C3CCN(C4CCC4)CC3)c2)c1`, the inhibition is 9.5%.

Take `COCCNc1ncnc2c1ncn2[C@H]1CN(Cc2ccc(OC)cc2)C[C@@H](CO)O1`: the inhibition was -12.7%.

As to `COc1ccc(-c2ccc(C(=O)NC(C)C)c3occc23)c(C)c1`, the inhibition is -11.5%.
